# TDP1 cell CPT = growth inhibition of DT40 Tdp1-/-;hTDP1 cells with camptothecin (screen for TDP1 inhibitors) | AID 686979 | Potency, µM (titrated, usually from 46.2 µM), actives largely listed as inhibitors | actives 12% (n = 420,000) | chicken DT40 Tdp1-/-;hTDP1 cells + 20 nM CPT, ATP luminescence, 48 h; also: nearly all actives have a fitted effect of over 55% in size
#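 Chicken DT40 Tdp1-/- cells complemented with human TDP1, 400 cells/well, exposed to compounds plus 20 nM camptothecin for at least 48 h at 37 C; viability read as ATP content by CellTiter-Glo luminescence.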
# DT40 TDP1 no CPT = qHTS for Inhibitors of human tyrosyl-DNA phosphodiesterase 1 (TDP1): qHTS in cells in absence of CPT; actives 15% (n = 420,000); Potency, µM (doses to about 46.2 µM), hits mostly inhibitors; DT40 Tdp1-/- hTDP1 cells, no CPT, ATP luminescence, 48 h; also: nearly all actives have a fitted effect of over 55% in size
#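 Stably hTDP1-transfected Tdp1-null chicken DT40 cells were treated with library compounds minus camptothecin and grown for at least 48 hr at 37 °C, after which cellular ATP was quantified by luminescence.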
# IL-1B inflam inh = inflammasome signaling inhibition, IL-1 beta readout; THP-1 LPS/ATP IL-1B secretion, AlphaLISA, 16 h; active compounds read low; activity change, % at 57.5 µM; actives 4.7% (n = 360,000); AID 743279; in the data active = activity change below about -50%; inconclusive = mostly about -30% to -49%
#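 Secreted IL-1B measured by AlphaLISA bead assay after 16 h compound exposure of THP-1 cells; compounds (final up to 57.5 uM) added 1 h before LPS (250 ng/mL) and ATP (1.25 mM) stimulation; lower signal means less secretion.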
# HT1080-NT tox = kills 2HG-producing HT-1080-NT fibrosarcoma cells. Potency, µM (doses to about 46.1 µM), actives largely listed as cytotoxic. actives 1.6% (n = 360,000). HT-1080-NT fibrosarcoma viability, CellTiter-Glo ATP luminescence, 48 h;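 also: NT is the 2HG producing partner of a matched IDH1 knockdown line; nearly all actives have a fitted effect of over 55% in size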
#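 Viability of the 2HG-overproducing fibrosarcoma line after 48 hours of compound exposure at 37 degrees C was determined by luminescence with CellTiter-Glo, and concentration-effect curves were then fitted and categorized.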
# HT1080 IDH1KD tx = toxicity to HT-1080 IDH1 knockdown cells (counter line); HT-1080 IDH1 knockdown viability, ATP luminescence, 48 h; Potency, µM (titrated, usually from 46.1 µM), hits mostly cytotoxic; actives 2% (n = 360,000); AID 686971
#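 IDH1KD HT-1080 cells, 750/well, RPMI + 5% FBS; compound pinned after 2 h settling; 48 h, 37 °C; CellTiter-Glo luminescence; % activity normalised to DMSO and no-cell wells; curves fitted, classed by r2 and efficacy.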
# Numbers stand for hits; n = inactive; u = inconclusive; x = not tested or not shown; ! = a repeat was not active; [ ] = dose if it differs, or a comment. The list is not random: actives were taken first. Their share in the collection is about 19%. Unless noted, calls follow the shape of the dose curve; as a rule, active = well fitted curve in the direction sought with a large enough effect; inconclusive = small, poorly fitted or top-dose-only effect, or another doubt; inactive = no such curve, though single readings can be large; an effect the other way counts as inactive or inconclusive.
SMILES,TDP1 cell CPT,DT40 TDP1 no CPT,IL-1B inflam inh,HT1080-NT tox,HT1080 IDH1KD tx
CCc1c(C)nc(N2CCN(c3ccc(OC)cc3)CC2)[nH]c1=O,u,20.6µM,n,n,n
Cc1cc(C)cc(OCC(=O)NNC(=O)CN2C(=O)c3ccccc3C2=O)c1,n,n,n,n,n
CC(=O)Nc1cccc(-c2cc(NC=O)c3ncc(-c4ccc(C(C)=O)cc4)n3c2)c1,u,16µM,n,23µM,n
Cc1ccc(S(=O)(=O)NC(=O)Nc2ccc(N(C)C)cc2)cc1,20.6µM,16.4µM,-80.0,n,u
O=C(c1ccco1)N1CCC2(CC1)CCN(c1ccccn1)CC2,n,u,x,x,x
C[C@H](NC(=O)c1nc[nH]c1C(=O)NC(c1ccccc1)c1ccccc1)C(=O)OCc1ccccc1,23µM,23µM,n,u,n
N=c1ccn(CC(=O)c2ccc(-c3ccccc3)cc2)cc1,4.6µM,2.9µM,-69,u,16µM
Cc1ccc(S(=O)(=O)N2[C@@H](c3ccc(Cl)cc3)C(C(=O)OC(C)(C)C)=CC[C@H]2c2ccc(Cl)c(Cl)c2)cc1,u,14.6µM,n,n,n
COc1ccc(NCc2nnc(SCC(=O)c3ccc(OC)cc3)o2)cc1,u,16µM,n,n,u
N=C1SCC(=O)N1c1ccccc1Cl,n,n,n,n,n
Cc1cc(/C=C2\C=Cc3ccccc32)ccc1N(C)C,u,n,x,x,x
CC1(NC(=O)Cc2c(F)cccc2Cl)CCS(=O)(=O)C1 (stereo not given),n,n,n,n,n
Cc1nn(-c2ccccc2)c2sc(C(=O)Nc3ccc(Br)cc3)cc12,u,16µM,x,x,x
COc1ccccc1NS(=O)(=O)c1ccc(C(=O)N2CCN(c3ccccn3)CC2)cc1,23.1µM,13µM,n,n,n
CCN(CC(=O)Nc1cccc(S(=O)(=O)N2CCCC2)c1)CC(=O)Nc1ccccc1OC,n,u,n,n,n
CCOC(=O)CCNC(=O)N1CCCC(N(C)CCc2ccc(OC)c(OC)c2)C1 (stereo not given),n,n,n,n,n
COc1ccc(-n2c(C)nc3sc4c(c3c2=O)CCC4)cc1,n,u,n,n,n
Cc1ccc(Cn2ccc(NC(=O)c3nn(C)cc3[N+](=O)[O-])n2)cc1,n,n,-101,u,u
Cc1nc(N)sc1-c1csc(Nc2cccc(C(=O)O)c2)n1,n,n,n,n,n
O=C(Nc1ccccc1)c1cccc(N2CCCC2=O)c1,n,n,n,n,n
CC(C)(C)c1ccc(S(=O)(=O)N2CCCCC2)cc1,u,u,n,n,n
CC1=C(C(=O)N2CCOCC2)CC(CC(=O)NCc2cccc3ccccc23)C(=O)N1Cc1ccccc1 (stereo not given),u,u,n,n,n
CC(=O)N1CCOc2ccc(S(=O)(=O)NC[C@H]3O[C@@H](n4ccc(=O)[nH]c4=O)[C@H](O)[C@@H]3O)cc21,n,n,n,n,n
O=C(CNc1cccc([N+](=O)[O-])c1)N/N=C/c1ccc([N+](=O)[O-])o1,2.9µM,2.6µM,-67,u,u
CCOc1ccc(S(=O)(=O)Nc2ccc(C(=O)N3CCCC3)cc2)cc1,n,n,n,n,n
SMILES,TDP1 cell CPT,DT40 TDP1 no CPT,IL-1B inflam inh,HT1080-NT tox,HT1080 IDH1KD tx
COc1ccc(/C=C/C(=O)Oc2cc(O)cc(O)c2)cc1,n,n,n,n,n
CCN(C(=O)CN1C(=O)NC2(CCC(C)CC2)C1=O)C1CCCCC1 (stereo not given),n,n,n,n,n
CC(C)c1ccc(-c2noc(SCC(=O)N(C)c3ccc(F)cc3)n2)cc1,25.9µM,23.1µM,x,x,x
CN(C(=O)c1cccc(NC(=O)Cc2ccc(NC(=O)C3CCN(S(=O)(=O)c4cccc([N+](=O)[O-])c4)CC3)cc2)c1)C1CCCC1,u,u,n,n,n
O=C(NC1CCN(Cc2ccccc2)CC1)c1ccc2c(c1)[nH]c(=O)n2Cc1ccc(F)cc1,u,u,-76.9,14.6µM,n
Cc1cccc(OCCn2c(=S)[nH]c3ccccc32)c1,23µM,u,n,n,u
O=C(Nc1nc(-c2ccc(Br)cc2)ns1)c1ccccc1F,u,n,x,x,x
CC(C)(C)OC(=O)C(C)(C)Sc1nnc(N)s1,n,n,n,n,n
CC(C)(C)c1ccc(COn2ccnc2)cc1,n,n,n,n,n
COc1ccc(OC)c(S(=O)(=O)N2C(C)CCCC2C)c1 (stereo not given),u,u,n,n,n
O=C(/C=C/c1ccccc1)CCN1CCOCC1,0.92µM,1.46µM,-83.5,u,18.4µM
Cc1cc2ccccc2n1CCNC(=O)c1cccc(Br)c1,21µM,12µM,x,x,x
COc1ccc(-n2c(=O)c3c(c4cc(OC)ccc4n3C)n(Cc3cccc(OC)c3)c2=O)cc1,n,n,x,x,x
CCN(CC)S(=O)(=O)c1ccc2c(c1)oc(=O)n2CC(=O)NC1CCCCC1,n,n,n,n,n
c1cc2c3c(cccc3c1)C(N1CCOCC1)=N2,n,n,x,n,n
O=C(NCc1ccccc1OC(F)(F)F)C1CCC(=O)N(CCc2ccccn2)C1 (stereo not given),n,n,n,n,n
O=C(NCCc1ccc(Cl)cc1)C1CCN(C(=O)c2ccc(F)cc2)CC1,u,18.4µM,n,n,n
COc1ccc(-c2c(C)oc3ccc(C)cc23)cc1,n,n,n,n,n
CCCCCN1CC(=O)N2Cc3[nH]c4ccccc4c3C[C@H]2C1=O,n,n,-58.9,n,n
CN(C)S(=O)(=O)N1CCC(Oc2cccc(C(=O)NC3CCCCC3)c2)CC1,18µM,u,n,n,n
COc1ccc(C2CC(c3ccccc3)n3nc(NC(=O)c4cccs4)nc3N2)cc1 (stereo not given),n,u,-72,n,n
CC(C)(C)c1ccc(C(=O)NNc2cc(N3CCCCC3)nc(N3CCCCC3)n2)cc1,25.9µM,u,n,n,n
CCn1cc(CN2CCC(C(=O)Nc3ccc(Oc4ccccc4F)cc3)CC2)c(C)n1,u,26µM,n,n,u
CC(C)(C)OC(=O)N1C[C@H](O)C[C@H]1C(=O)OCC(=O)c1ccc([N+](=O)[O-])cc1,16.4µM,u,n,n,n

# Screening results (PubChem BioAssay)
